Assay results published in PubChem BioAssay.
Results filed as inconclusive are left out. The source made the active and inactive calls.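 The calls were made as follows, unless noted: active = normalized viability below 100% at a tested concentration; inactive = the rest.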

Legend:
[1] = ovarian cancer cell viability with rucaparib, profiling panel, oncology-focused library, rucaparib conditional (AID 1508598); conditions: patient-derived ovarian cancer cells, CellTiter-Glo viability, 144 h, stronger effect = lower value
[2] = biological target: ATP-dependent translocase ABCB1 (Homo sapiens) (UniProt P08183); assay: MDR1 (ABCB1) efflux transporter inhibition, cell-based (AID 377; in the data active = fluorescence slope change above about 50%); conditions: MDR1-expressing cells, fluorescent substrate accumulation slope; stronger effect = higher value; concentration not given here
ATP-dependent translocase ABCB1 (Homo sapiens), sequence (P08183 whole entry, looked up): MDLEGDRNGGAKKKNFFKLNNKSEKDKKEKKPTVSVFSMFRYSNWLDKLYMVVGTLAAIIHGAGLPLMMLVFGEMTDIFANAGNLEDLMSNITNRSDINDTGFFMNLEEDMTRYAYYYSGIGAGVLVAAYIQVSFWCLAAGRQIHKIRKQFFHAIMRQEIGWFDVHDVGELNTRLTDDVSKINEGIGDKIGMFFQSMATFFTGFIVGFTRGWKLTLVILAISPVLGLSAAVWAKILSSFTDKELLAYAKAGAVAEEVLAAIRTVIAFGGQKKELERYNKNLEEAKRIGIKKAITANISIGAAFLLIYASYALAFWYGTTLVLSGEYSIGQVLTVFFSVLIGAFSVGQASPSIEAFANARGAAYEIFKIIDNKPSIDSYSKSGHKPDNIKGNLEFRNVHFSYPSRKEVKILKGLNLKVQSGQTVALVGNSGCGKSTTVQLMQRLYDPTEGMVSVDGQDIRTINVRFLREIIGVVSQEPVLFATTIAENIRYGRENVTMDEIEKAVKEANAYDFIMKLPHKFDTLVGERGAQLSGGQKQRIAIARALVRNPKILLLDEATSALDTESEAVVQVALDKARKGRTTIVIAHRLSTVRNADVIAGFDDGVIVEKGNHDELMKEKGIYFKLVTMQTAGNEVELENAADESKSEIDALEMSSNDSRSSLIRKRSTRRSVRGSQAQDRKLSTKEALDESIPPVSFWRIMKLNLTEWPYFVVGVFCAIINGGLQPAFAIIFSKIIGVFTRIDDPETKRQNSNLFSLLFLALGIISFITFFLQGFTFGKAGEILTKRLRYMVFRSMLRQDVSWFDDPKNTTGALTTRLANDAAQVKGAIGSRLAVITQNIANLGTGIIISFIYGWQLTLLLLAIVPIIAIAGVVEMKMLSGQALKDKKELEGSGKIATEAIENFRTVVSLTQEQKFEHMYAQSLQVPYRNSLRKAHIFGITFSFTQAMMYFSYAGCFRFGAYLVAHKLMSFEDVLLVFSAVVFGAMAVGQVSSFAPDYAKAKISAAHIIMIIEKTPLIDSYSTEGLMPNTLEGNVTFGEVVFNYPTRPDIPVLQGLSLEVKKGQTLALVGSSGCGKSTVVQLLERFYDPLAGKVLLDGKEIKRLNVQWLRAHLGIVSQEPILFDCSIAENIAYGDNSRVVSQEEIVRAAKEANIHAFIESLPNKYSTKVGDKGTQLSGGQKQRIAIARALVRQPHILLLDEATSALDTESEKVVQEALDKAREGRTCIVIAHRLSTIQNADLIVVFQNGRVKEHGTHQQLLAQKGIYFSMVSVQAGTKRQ

[3] = hESC survival regulators, cell-based (AID 493140; call rule not given here;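 also: cells exposed to compounds for four days before counting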); conditions: human embryonic stem cell survival screen; stronger effect = higher value
[4] = survival rescue of mitochondrial mutant cells in low glucose, primary screen, MELAS cybrids, Rieske KO mouse fibroblasts, CellTiter-Glo (AID 1508586;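 active = mean z-score across replicates of 1.96 or higher in either the MELAS or the Rieske mutant cell line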;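 also: z relative to plate mean and SD of compound and empty wells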)
[5] = kinase inhibitors against Plasmodium liver-stage infection, cell-based, known kinase inhibitor set, luminescence, hepatoma host viability (AID 624392; call rule not given here;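 also: infected cells incubated roughly two days before readout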); conditions: Plasmodium liver stage in hepatoma cells, luciferase luminescence, concentration not given here; liver cell % of control: measured here: host liver cell viability; parasite % of control: stronger effect = lower value
[6] = modulators of glucocorticoid suppression of NF-kB, cell-based, luciferase, IL-1B stimulus, dexamethasone (AID 624486; call rule not given here;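 as to percent of negative control (+Dex): 100% = mean signal of vehicle control wells on the plate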); conditions: NF-kB luciferase reporter, IL-1B + dexamethasone, luminescence; percent of negative control (+Dex): actives lie on both sides, concentration not given here; z-score: measured here: IL-1B alone, no Dex
[7] = kinase inhibitors altering Pseudomonas killing of worms, whole organism (AID 651566; call rule not given here;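 also: tested at 14 µM; sign flipped so higher z means a lower ratio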); conditions: C. elegans killed by P. aeruginosa, survival ratio
[8] = activators of macrophage pro-inflammatory response, cell-based, murine, luminescence (AID 652131; call rule not given here); conditions: murine macrophage pro-inflammatory reporter, stronger effect = higher value
[9] = at 0.000305 µM, OCI-C5x cells, with rucaparib 10 µM, 100% = cells with rucaparib alone
[10] = at 0.000305 µM, OCI-C5x cells, without rucaparib
[11] = at 0.000305 µM, OCI-P5x cells, with rucaparib 20 µM, 100% = cells with rucaparib alone
[12] = at 0.000305 µM, OCI-P5x cells, without rucaparib
[13] = at 0.00122 µM, OCI-C5x cells, with rucaparib 10 µM, 100% = cells with rucaparib alone
[14] = at 0.00122 µM, OCI-C5x cells, without rucaparib
[15] = at 0.00122 µM, OCI-P5x cells, with rucaparib 20 µM, 100% = cells with rucaparib alone
[16] = at 0.00122 µM, OCI-P5x cells, without rucaparib
[17] = at 0.00488 µM, OCI-C5x cells, with rucaparib 10 µM, 100% = cells with rucaparib alone
[18] = at 0.00488 µM, OCI-C5x cells, without rucaparib
[19] = at 0.00488 µM, OCI-P5x cells, with rucaparib 20 µM, 100% = cells with rucaparib alone
[20] = at 0.00488 µM, OCI-P5x cells, without rucaparib
[21] = at 0.0195 µM, OCI-C5x cells, with rucaparib 10 µM, 100% = cells with rucaparib alone
[22] = at 0.0195 µM, OCI-C5x cells, without rucaparib
[23] = at 0.0195 µM, OCI-P5x cells, with rucaparib 20 µM, 100% = cells with rucaparib alone
[24] = at 0.0195 µM, OCI-P5x cells, without rucaparib
[25] = at 0.0781 µM, OCI-C5x cells, with rucaparib 10 µM, 100% = cells with rucaparib alone
[26] = at 0.0781 µM, OCI-C5x cells, without rucaparib
[27] = at 0.0781 µM, OCI-P5x cells, with rucaparib 20 µM, 100% = cells with rucaparib alone
[28] = at 0.0781 µM, OCI-P5x cells, without rucaparib
[29] = at 0.313 µM, OCI-C5x cells, with rucaparib 10 µM, 100% = cells with rucaparib alone
[30] = at 0.313 µM, OCI-C5x cells, without rucaparib
[31] = at 0.313 µM, OCI-P5x cells, with rucaparib 20 µM, 100% = cells with rucaparib alone
[32] = at 0.313 µM, OCI-P5x cells, without rucaparib
[33] = at 1.25 µM, OCI-C5x cells, with rucaparib 10 µM, 100% = cells with rucaparib alone
[34] = at 1.25 µM, OCI-C5x cells, without rucaparib
[35] = at 1.25 µM, OCI-P5x cells, with rucaparib 20 µM, 100% = cells with rucaparib alone
[36] = at 1.25 µM, OCI-P5x cells, without rucaparib
[37] = at 5 µM, OCI-C5x cells, with rucaparib 10 µM, 100% = cells with rucaparib alone
[38] = at 5 µM, OCI-C5x cells, without rucaparib
[39] = at 5 µM, OCI-P5x cells, with rucaparib 20 µM, 100% = cells with rucaparib alone
[40] = at 5 µM, OCI-P5x cells, without rucaparib
[41] = MELAS cybrid survival, CellTiter-Glo 48 h, stronger effect = higher value
[42] = Rieske KO mouse fibroblast survival, CellTiter-Glo 72 h

COc1cc([C@H]2c3cc4c(cc3[C@@H](O[C@@H]3O[C@@H]5CO[C@@H](C)O[C@H]5[C@H](O)[C@@H]3O)[C@H]3COC(=O)[C@H]23)OCO4)cc(OC)c1O
active: viability [1, 11] 99.3% | viability [1, 12] 97.3% | viability [1, 15] 96.5% | viability [1, 16] 90.8% | viability [1, 23] 98.6% | viability [1, 24] 97.4% | viability [1, 26] 95.6% | viability [1, 27] 99.3% | viability [1, 28] 98.6% | viability [1, 29] 75.1% | viability [1, 30] 64.7% | viability [1, 31] 99.1% | viability [1, 32] 82% | viability [1, 33] 72% | viability [1, 34] 61.6% | viability [1, 35] 79.8% | viability [1, 36] 42.6% | viability [1, 37] 38.1% | viability [1, 38] 29.3% | viability [1, 39] 55.2% | viability [1, 40] 26.7%
inactive: viability [1, 9] 115% | viability [1, 10] 108% | viability [1, 13] 108% | viability [1, 14] 103% | viability [1, 17] 123% | viability [1, 18] 100% | viability [1, 19] 101% | viability [1, 20] 101% | viability [1, 21] 112% | viability [1, 22] 103% | viability [1, 25] 106%

CC(C)(C(=O)NCC(F)(F)C(F)(F)F)C(=O)N[C@H]1C(=O)Nc2ccccc2-c2ccccc21
inactive: viability [1, 9] 111% | viability [1, 10] 114% | viability [1, 11] 103% | viability [1, 12] 105% | viability [1, 13] 106% | viability [1, 14] 111% | viability [1, 15] 103% | viability [1, 16] 104% | viability [1, 17] 114% | viability [1, 18] 117% | viability [1, 21] 110% | viability [1, 22] 117% | viability [1, 25] 119% | viability [1, 26] 119% | viability [1, 29] 116% | viability [1, 30] 107% | viability [1, 33] 114% | viability [1, 34] 113% | viability [1, 37] 117% | viability [1, 38] 108%
active: viability [1, 19] 99.5% | viability [1, 20] 94.4% | viability [1, 23] 85.5% | viability [1, 24] 90.2% | viability [1, 27] 92% | viability [1, 28] 91.6% | viability [1, 31] 85.7% | viability [1, 32] 85.2% | viability [1, 35] 82.5% | viability [1, 36] 82% | viability [1, 39] 72% | viability [1, 40] 76.9%

C[C@H]1NC(=O)NC1=O
inactive: fluorescence slope change [2] 1.4% | survival [3] 3.67 | z-score [4, 41] 0.723
-0.336: z-score [4, 42]

COc1cccc(-n2ncc3c(N/N=C/c4ccc(S(C)(=O)=O)cc4)ncnc32)c1
inactive: parasite % of control [5] 26.1% | z-score [7] -1.31 | z-score [8] -0.723 | z-score [4, 41] 1.75
0.965: z-score [6]
107%: liver cell % of control [5]
-0.0857: z-score [4, 42]
active: percent of negative control (+Dex) [6] 136%
